Our source for the Potency and outcome values is PubChem BioAssay (NCATS).

Molecules are shown by their SMILES. Several values for one entry are separate records, joined by “and”; a condition that tells them apart may be missing. Identical values can stand only once. Values without a mark were called inactive. Inconclusive results are not listed. A call without a number means that no potency is given here. Activity calls are given as the source filed them. Unless noted, calls come from the whole dose curve; as a rule, active = well fitted curve in the direction sought with a large enough effect; inconclusive = small, poorly fitted or top-dose-only effect, or another doubt; inactive = no such curve, though single readings can be large; an effect the other way counts as inactive or inconclusive.

The target of assay [1] is Voltage-gated inwardly rectifying potassium channel KCNH2 (Homo sapiens) (UniProt Q12809). The assay is described as follows: qHTS Assay for Small Molecule Inhibitors of the Human hERG Channel Activity (AID 588834).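 Note: lower thallium flux fluorescence means stronger hERG block; nearly all actives have a fitted effect of over 50% in size.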 Note: potency is the fitted concentration of half-maximal effect. In outline:
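Homogeneous FluxOR thallium flux assay using hERG-expressing U2OS cells (BacMam). Compound treatment about 10 minutes preceded stimulation; reduced fluorescence taken as channel block.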

For assay [2], the target named is Glutaminase kidney isoform, mitochondrial (Homo sapiens) (UniProt O94925). Put plainly: qHTS for Inhibitors of Glutaminase (GLS): LOPAC Validation (AID 624146). Note: nearly all actives have a fitted effect of over 60% in size. Note: potency is the fitted concentration of half-maximal effect. The procedure, abridged: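 hKGA in 45 mM KH2PO4 (pH 8.2), 0.02% Tween-20 with compound, then 1mM L-Glutamine (stock as added) plus glutamate oxidase/HRP/Amplex red coupling mix. Fluorescence read initially and after 30 min at RT; signal change reflects glutamate formation.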
Chain of Glutaminase kidney isoform, mitochondrial (Homo sapiens) (O94925 whole entry, looked up, canonical isoform): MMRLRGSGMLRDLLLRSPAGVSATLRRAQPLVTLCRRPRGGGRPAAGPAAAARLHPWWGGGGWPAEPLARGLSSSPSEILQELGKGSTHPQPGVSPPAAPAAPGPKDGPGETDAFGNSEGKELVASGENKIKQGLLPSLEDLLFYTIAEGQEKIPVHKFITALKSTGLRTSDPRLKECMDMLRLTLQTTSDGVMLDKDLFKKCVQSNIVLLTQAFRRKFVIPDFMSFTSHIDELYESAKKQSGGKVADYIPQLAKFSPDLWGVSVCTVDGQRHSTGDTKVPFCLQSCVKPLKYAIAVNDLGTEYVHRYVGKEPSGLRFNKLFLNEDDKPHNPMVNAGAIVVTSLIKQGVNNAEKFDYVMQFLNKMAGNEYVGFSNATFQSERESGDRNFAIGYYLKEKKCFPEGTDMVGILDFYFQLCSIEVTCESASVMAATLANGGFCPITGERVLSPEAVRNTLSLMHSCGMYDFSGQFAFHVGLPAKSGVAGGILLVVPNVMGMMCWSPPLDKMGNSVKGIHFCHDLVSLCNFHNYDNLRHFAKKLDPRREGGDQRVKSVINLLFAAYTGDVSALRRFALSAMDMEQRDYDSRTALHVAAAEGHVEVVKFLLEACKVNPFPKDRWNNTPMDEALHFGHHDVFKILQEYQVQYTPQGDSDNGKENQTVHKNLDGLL
Background: Quantitative high-throughput screening tests each substance at several concentrations.

Assay [3] can be described thus: qHTS of Nrf2 Activators: LOPAC Validation (AID 624149). The procedure, abridged: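 Following overnight seeding in 5% FBS OPTI-MEM, AREc32_Fluc cells receive compounds for a 24 hr incubation at 37 deg C with 5% CO2. Steady-Glo is added, and after 30 min at RT luminescence is recorded.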
Assay [4] deals with Luciferin 4-monooxygenase (Photinus pyralis) (UniProt P08659). The assay is described as follows: Biochemical firefly luciferase enzyme assay for NPC (AID 624030). Note: nearly all actives have a fitted effect of over 70% in size. Note: potency is the fitted concentration of half-maximal effect. The procedure, abridged:
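Purified P. pyralis luciferase at 10 nM in 50 mM Tris Acetate (final), luminescence read within 5 minutes of enzyme addition to compounds. Activity normalised to PTC124 versus DMSO; concentration-response curves classed by r2, magnitude and activity.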

A short description of assay [5]: S16 Schwann cell viability assay (CellTiter-Glo assay) (AID 624031). Note: series mostly up to about 58 µM; nearly all actives have a fitted effect of over 70% in size. In outline: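 CellTiter-Glo ATP luminescence counter-screen in untransfected S16 rat Schwann cells, 24h compound exposure at 37 degree Celsius after overnight seeding (500-750 cells/well); response scaled between cell-free wells and DMSO (0% activity), curves classed by r2 and magnitude.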
On the technique in general: ATP-based viability assays read luminescence as a measure of living cells.

A short description of assay [6]: S16 Schwann cell PMP22 intronic element beta-lactamase assay (AID 624044; calls by dose curve; note: nearly all actives have a fitted effect of over 15% in size). In outline: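 Beta-lactamase reporter under a PMP22 intronic regulatory element in stable S16 rat Schwann cells; 24 h compound exposure. 460 nm blue signal normalized between DMSO (0%) and potassium clavulanate, with 535 nm FRET tracking viability; curves classed by r2 and response.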
Assay [7] addresses Glucagon-like peptide 1 receptor (Homo sapiens) (UniProt P43220). Put plainly: qHTS of GLP-1 Receptor Agonists: LOPAC Validation (AID 624148).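 Note: higher luminescence signal means agonism.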 In outline:
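HEK293 cells stably co-expressing GLP-1R and a cAMP-responsive luciferase reporter, plated 12 hours before compound, then incubated 4-6 hr at 37 deg C. Luminescence read 12 min after detection reagent.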

Assay [8] in a line: qHTS of Trypanosoma Brucei Inhibitors: LOPAC Validation (AID 624147). In outline:
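T. brucei PYK with substrate was exposed to pin-transferred compounds across a concentration series, then started with 130 uM ADP (final). After 45 min at room temperature, Kinase-Glo Plus luminescence was read, normalized and curve-fitted.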

Chain of Voltage-gated inwardly rectifying potassium channel KCNH2 (Homo sapiens) (Q12809 whole entry, looked up): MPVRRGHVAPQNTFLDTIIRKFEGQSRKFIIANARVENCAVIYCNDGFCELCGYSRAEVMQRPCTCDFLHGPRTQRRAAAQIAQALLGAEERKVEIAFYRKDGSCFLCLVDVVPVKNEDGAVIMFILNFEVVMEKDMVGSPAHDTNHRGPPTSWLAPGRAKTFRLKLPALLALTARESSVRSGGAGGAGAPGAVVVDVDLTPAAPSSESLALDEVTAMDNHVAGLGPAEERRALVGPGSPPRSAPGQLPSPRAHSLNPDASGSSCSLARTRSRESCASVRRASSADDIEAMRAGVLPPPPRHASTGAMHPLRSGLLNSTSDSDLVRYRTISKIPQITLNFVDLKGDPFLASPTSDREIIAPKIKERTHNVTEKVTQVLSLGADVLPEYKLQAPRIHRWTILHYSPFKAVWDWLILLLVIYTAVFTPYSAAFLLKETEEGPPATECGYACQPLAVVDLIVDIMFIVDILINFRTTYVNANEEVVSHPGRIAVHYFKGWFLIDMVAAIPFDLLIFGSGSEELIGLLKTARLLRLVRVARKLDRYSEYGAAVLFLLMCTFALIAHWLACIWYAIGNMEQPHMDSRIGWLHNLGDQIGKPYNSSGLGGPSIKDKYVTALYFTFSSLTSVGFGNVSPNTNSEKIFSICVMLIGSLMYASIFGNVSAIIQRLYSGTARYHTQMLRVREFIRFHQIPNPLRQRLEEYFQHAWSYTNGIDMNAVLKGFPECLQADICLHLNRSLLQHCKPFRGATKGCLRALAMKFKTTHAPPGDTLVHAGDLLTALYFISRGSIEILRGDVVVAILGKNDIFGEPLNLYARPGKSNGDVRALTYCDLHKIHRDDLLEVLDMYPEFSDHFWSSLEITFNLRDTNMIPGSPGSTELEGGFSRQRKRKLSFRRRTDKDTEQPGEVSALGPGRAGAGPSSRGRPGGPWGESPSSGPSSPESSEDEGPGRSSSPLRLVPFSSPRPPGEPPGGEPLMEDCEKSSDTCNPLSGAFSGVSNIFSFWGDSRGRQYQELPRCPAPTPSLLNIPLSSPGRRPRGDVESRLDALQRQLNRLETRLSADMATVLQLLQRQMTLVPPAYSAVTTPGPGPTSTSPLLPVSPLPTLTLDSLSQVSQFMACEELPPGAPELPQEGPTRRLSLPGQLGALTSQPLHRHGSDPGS
Chain of Luciferin 4-monooxygenase (Photinus pyralis) (P08659 whole entry, looked up): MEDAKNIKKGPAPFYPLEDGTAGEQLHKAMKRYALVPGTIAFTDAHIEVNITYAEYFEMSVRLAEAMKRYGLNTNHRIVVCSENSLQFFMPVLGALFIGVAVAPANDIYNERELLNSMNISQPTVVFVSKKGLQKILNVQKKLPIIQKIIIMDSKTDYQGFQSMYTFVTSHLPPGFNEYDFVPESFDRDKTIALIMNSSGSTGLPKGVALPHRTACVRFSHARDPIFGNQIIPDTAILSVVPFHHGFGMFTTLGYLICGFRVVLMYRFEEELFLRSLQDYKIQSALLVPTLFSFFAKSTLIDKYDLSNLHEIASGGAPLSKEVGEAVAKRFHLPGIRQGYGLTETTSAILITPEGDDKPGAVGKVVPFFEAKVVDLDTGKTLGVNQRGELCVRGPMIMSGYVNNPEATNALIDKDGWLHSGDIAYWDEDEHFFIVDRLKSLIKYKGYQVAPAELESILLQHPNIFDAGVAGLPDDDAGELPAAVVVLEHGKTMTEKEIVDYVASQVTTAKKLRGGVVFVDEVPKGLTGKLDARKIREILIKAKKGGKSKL
Chain of Glucagon-like peptide 1 receptor (Homo sapiens) (P43220 whole entry, looked up): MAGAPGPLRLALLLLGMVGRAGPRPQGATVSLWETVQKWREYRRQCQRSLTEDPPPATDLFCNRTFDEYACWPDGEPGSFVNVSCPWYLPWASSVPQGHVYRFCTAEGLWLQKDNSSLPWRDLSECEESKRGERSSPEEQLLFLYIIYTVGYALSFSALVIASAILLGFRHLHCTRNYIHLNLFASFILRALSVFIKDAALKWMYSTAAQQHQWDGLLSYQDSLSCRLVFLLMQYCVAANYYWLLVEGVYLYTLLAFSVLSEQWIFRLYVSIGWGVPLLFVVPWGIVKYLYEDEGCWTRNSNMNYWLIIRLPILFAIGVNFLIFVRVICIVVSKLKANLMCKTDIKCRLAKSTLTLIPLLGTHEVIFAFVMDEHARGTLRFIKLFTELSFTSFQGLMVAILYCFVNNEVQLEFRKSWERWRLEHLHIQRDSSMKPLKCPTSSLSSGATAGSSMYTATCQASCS

On to `CC(Cc1ccc(O)cc1)NCC(O)c1cc(O)cc(O)c1` (stereo unspecified), for which the Potency result in assay [1] is “inactive”. For the same molecule, the Potency in assay [2] is 4.47 µM (active). The result in assay [3] was inactive.
For `c1ccc(C2(c3ccccc3)CC2C2=NCCN2)cc1` (stereo unspecified), the Potency result in assay [4], in assay [5], in assay [6] and in assay [2] was “inactive” each time. The outcome in assay [7] and in assay [3] was inactive.
For `CCCN(CCC)C1CCc2ccc(O)cc2C1` (stereo unspecified), the Potency in assay [1] was 2.24 µM (active). Further, the Potency entry in assay [2] was “inactive”. In addition, the call in assay [7] and in assay [3] was inactive.
Take `Cc1c(C(=O)c2cccc3ccccc23)c2cccc3c2n1[C@H](CN1CCOCC1)CO3`: in assay [1], the Potency is 6.31 µM (active). The molecule was classed as inactive in assay [7] and in assay [3].
For the molecule `C#CCOC(=O)C1=CCCN(C)C1`, in assay [2], the Potency entry is “inactive”. In addition, the outcome in assay [8], in assay [7] and in assay [3] was inactive.
As for `C/C=C(/C)C(=O)O[C@H]1C(C)=C2[C@H]([C@@H]1OC(=O)CCCCCCC)[C@@](C)(OC(C)=O)C[C@H](OC(=O)CCC)[C@@]1(O)[C@H]2OC(=O)[C@@]1(C)O`, in assay [2], the Potency entry was “inactive”. Moreover, the molecule was classed as inactive in assay [7] and in assay [3].
`Cc1ccc(Cl)c(O)c1`: the Potency result in assay [4] and in assay [5] was “inactive” in each case.
`O=C(Cc1ccc(Cl)c(Cl)c1)N1CCCCC1CN1CCCC1` (stereo unspecified): the Potency result in assay [2] was “inactive”. Moreover, the outcome in assay [7] and in assay [3] was inactive.
`C=CCN1CC[C@]23CCCCC2[C@H]1Cc1ccc(O)cc13` (stereo partly specified): the Potency entry in assay [4], in assay [5], in assay [6] and in assay [2] was “inactive” throughout. The molecule was classed as inactive in assay [8], in assay [7] and in assay [3].
Regarding `[Cl][In]([Cl])[Cl]`, in assay [4], the Potency is 14.8 µM (active).
Turning to `CCCN1CCO[C@@H]2c3cc(O)ccc3OC[C@H]21`, the Potency result in assay [1] is “inactive”. Besides, the Potency in assay [2] was 4.47 µM (active) and 1.41 µM (active). Also, the molecule was classed as inactive in assay [7] and in assay [3].
`CC(=O)[C@H]1CCC2C3CC[C@H]4C[C@H](O)CC[C@]4(C)C3CC[C@@]21C` (stereo partly specified): the Potency entry in assay [1] and in assay [2] was “inactive” each time. The outcome in assay [7] and in assay [3] was inactive.
In the case of `C#CC1(O)CCC2C3CCC4=CC(=O)CCC4(C)C3CCC21C` (stereo unspecified), the Potency result in assay [5] and in assay [6] was “inactive” in each case.
As for `CC(=O)OCC1=C(C(=O)O)N2C(=O)[C@@H](N)[C@@H]2SC1`, the Potency result in assay [5] and in assay [6] was “inactive” each time.
For `CS(=N)(=O)CC[C@H](N)C(=O)O` (stereo partly specified), the Potency result in assay [1] and in assay [2] was “inactive” throughout. Moreover, the result in assay [7] and in assay [3] was inactive.
`CCC1(CCC(C)C)C(=O)NC(=O)NC1=O`: the Potency result in assay [4] was “inactive”.
Regarding `O=C(N[C@H]1CN2CCC1CC2)c1ccc(Cl)cc1`, the Potency result in assay [2] is “inactive”. Besides, the result in assay [7] and in assay [3] was inactive.
Take `C[C@]12CC[C@@H]3[C@@H](CCC4=CC(=O)CC[C@@H]43)[C@@H]1CC[C@@H]2OC(=O)CCc1ccccc1`: the Potency entry in assay [4] is “inactive”.
Still for that read-out and setting: the entry for `CC(O)CN1CCN(CC(=O)[O-])CCN(CC(=O)[O-])CCN(CC(=O)[O-])CC1.[Gd+3]` (stereo unspecified) is “inactive”.
As for `CNCCc1ccc(O)c(O)c1`, the Potency result in assay [1] and in assay [2] was “inactive” throughout. The call in assay [3] was inactive.
For the molecule `CNCCc1c[nH]c2ccc(O)cc12`, the Potency result in assay [1] is “inactive”. Besides, the molecule was called inactive in assay [8], in assay [7] and in assay [3].
As to `CO/C=C(/C(=O)OC)c1ccccc1Oc1cc(Oc2ccccc2C#N)ncn1`, in assay [4], the Potency entry was “inactive”.
Consider `C[C@@H](N)Cc1cnc[nH]1`, for which the Potency result in assay [1] and in assay [2] was “inactive” throughout. Besides, the outcome in assay [7] and in assay [3] was inactive.
Consider `CN[C@@H]1C[C@@H](c2ccc(Cl)c(Cl)c2)c2ccccc21`, for which the Potency in assay [1] was 12.6 µM (active). Further, the outcome in assay [7] and in assay [3] was inactive.
For the molecule `CC[C@@]1(O)C(=O)OCc2c1cc1n(c2=O)Cc2cc3ccccc3nc2-1`, the Potency result in assay [1] and in assay [2] was “inactive” each time. Also, the call in assay [7] and in assay [3] was inactive.
In the case of `NC1CCc2cc(O)c(O)cc2C1` (stereo unspecified), the Potency result in assay [1] was “inactive”. Moreover, the molecule was classed as inactive in assay [7] and in assay [3].
Turning to `CC1=NN=C(c2ccc(N)cc2)c2cc3c(cc2C1)OCO3`, the outcome in assay [8], in assay [7] and in assay [3] was inactive.
Take `NC(CCP(=O)(O)O)C(=O)O` (stereo unspecified): the Potency result in assay [1] and in assay [2] was “inactive” throughout. Also, the result in assay [7] and in assay [3] was inactive.
In the case of `NC(=NCCC[C@H](N)C(=O)O)N[N+](=O)[O-]`, the Potency entry in assay [1] and in assay [2] was “inactive” throughout. Besides, the call in assay [7] and in assay [3] was inactive.
With `COC(=O)[C@@H](N)CCCN=C(N)N[N+](=O)[O-]`, the Potency entry in assay [5], in assay [6] and in assay [2] was “inactive” throughout. Also, the molecule was called inactive in assay [7] and in assay [3].
